From PubChem BioAssay (NCI) come the findings set out here.

About 83,000 compounds went through this panel and 20% of them were active in at least one assay; those are over-represented in the sample as a whole.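 Negative percent growth values reflect cell death: -40 means 40% of the cells present at the start died, and -100 means all died.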 A number with no mark means an inactive call. The source made the active and inactive calls.

For this test, the system named is MDA-MB-435 melanoma. Put plainly: NCI-60 one-dose screen, 48 h (100 = growth as untreated, 0 = no growth, -100 = all killed). The note with it: 10 µM unless noted. How it is done: Growth inhibition of the MDA-MB-435 human Melanoma tumor cell line is measured as a screen for anti-cancer activity. Cells are grown in 96 well plates and exposed to the test compound for 48 hours. Compounds are tested at a single concentration, which is 10^-5 M for most compounds. The reported endpoint is percent growth (GI% or GIPRCNT), where numbers from 0 - 100% represent growth inhibition, and numbers from -100% - 0 represent cell death. For example, a value of 40 represents 60% growth inhibition. A value of 0 means no net growth occurred over the course of the experiment. A value of -40 indicates 40% of cells at the beginning of the experiment died by the end of the experiment. A value of -100 means all cells are dead at the end of the experiment.
NCI-60 Human Tumor Cell Lines Screen was performed using the standard one-dose NCI protocol, which is described in more detail at https://dtp.cancer.gov/discovery_development/nci-60/default.htm.
Compounds with GIPRCNT values below 10 were considered active. Activity score was based on GIPRCNT using the following formula: […]
Score is 0 for GIPRCNT values of 100 or above, 50 for GIPRCNT values of 0, and 100 for GIPRCNT values of -100.
Consider `C/C(Cc1ccc(Cl)cc1)=C(\c1ccc(OCCN2CCOCC2)cc1)c1ccc(OC(=O)Cc2ccccc2)cc1`, for which the growth was 98.6%.

With `Cc1c2cc(Cl)c3ccccc3c2c[n+]2ccccc12`, the growth is 64.9%.

Take `COc1ccc(C2=N[C@@H](Cc3ccccc3)C(=O)Nc3ccsc32)cc1`: the growth was -15.7% (active).

For the compound `CC(=O)O[C@H](C[C@H](C(C)C)N(C)C(=O)[C@@H](NC(=O)[C@H]1CCCCN1C)C(C)C)c1nc(C(=O)NC2CCC(C(=O)O)CC2)cs1` (stereo not given in full), the growth was -28.9% (active).

In the case of `COC(=O)[C@@H](C)C[C@H](Cc1ccccc1)NC(=O)c1csc([C@@H](C[C@H](C(C)C)N(C)C(=O)[C@H](C)NC(=O)[C@H]2CCCN2C)OC(C)=O)n1`, the growth is -27.1% (active).

In the case of `O=C(N/N=C/c1ccc(N(CCCl)CCCl)cc1)c1cccc2ccccc12`, the growth is 13.8%.

Take `CCNc1nc(Cl)nc(NCC)n1`: the growth is 94.8%.

Take `CC12CCC3C(C=CC4=C(N)C(=O)CCC43C)C1CCC2=O` (stereo not given): the growth is 113%.

Turning to `N#CC1(C#N)C(c2ccc(N(CCCl)CCCl)cc2)OC23CCCCC2C1(C#N)C(=N)O3` (stereo not given), the growth was 101%.

As to `CN1C(=O)N[C@H]2[C@@H]3NC(=O)c4ccc(Br)n4[C@@H]3C[C@]21O`, the growth is -30.6% (active).

Consider `C[C@]12CC[C@H]3[C@@H](CC[C@]4(O)C[C@@H](O[C@@H]5O[C@H](CO)[C@@H](O[C@@H]6OC[C@@H](O)[C@H](O)[C@H]6O)[C@H](O)[C@H]5O)CC[C@]34C=O)[C@@]1(O)CC[C@@H]2C1=CC(=O)OC1`, for which the growth is 16.9%.

Consider `CCOP1(=O)CC(C)=C(Cl)C(P(=O)(OCC)OCC)C1` (stereo not given), for which the growth was 114%.

Take `CCn1nccc1NC(=O)C(=O)c1cn(Cc2ccc(F)cc2)c2cccc(OC)c12`: the growth was 104%.

Turning to `O=C(Nc1ccncc1F)c1cn(CC2CC2)c2ccccc12`, the growth was 106%.

As for `COc1cc(/C=N/C2=C(C#N)C(c3ccco3)c3c(c4cc(C)ccc4oc3=O)O2)cc(OC)c1OC` (stereo not given), the growth was 26.1%.

With `COC(=O)[C@@H](C)C[C@H](Cc1ccccc1)NC(=O)c1csc([C@@H](C[C@H](C(C)C)N(C)C(=O)[C@@H](NC(=O)[C@H]2CCCN2C)C2CC2)OC(C)=O)n1`, the growth was -20.6% (active).

For the compound `O=C1OCCC1Br` (stereo not given), the growth is 103%.

Regarding `O=C(NCCN1CC1)C(=O)NCCN1CC1`, the growth was 106%.

Consider `ClCCN(CCCl)c1ccc(-n2cnc3c(Cl)ncnc32)cc1`, for which the growth is 46.9%.

For the compound `CC(=O)OC[C@]1(C)C=C2C(=O)[C@](C)(O)C3(CC3)C(C)=C2[C@H]1O`, the growth was -24.1% (active).

For `COC(=O)[C@@H](C)C[C@H](Cc1ccccc1)NC(=O)c1csc([C@@H](C[C@H](C(C)C)N(C)C(=O)[C@@H](NC(=O)[C@H]2CCCCN2C)C(C(F)(F)F)C(F)(F)F)OC(C)=O)n1`, the growth was -46.1% (active).

For `CC1(C)[C@H](O)[C@H](F)C[C@@]2(C)Oc3ccc(C(=O)Nc4ccc5c(c4)NC(=O)C54CCN(CCCCC#N)CC4)cc3C[C@H]12`, the growth is 24.8%.

Turning to `O[C@H](CN1CC1)[C@@H](O)CN1CC1`, the growth is 78.3%.

As to `COC(=O)[C@@H](C)C[C@H](Cc1ccccc1)NC(=O)c1csc([C@@H](C[C@H](C(C)C)N(C)C(=O)[C@@H](NC(=O)[C@H]2CCCCN2C)C2CC2)OC(C)=O)n1`, the growth was -12.1% (active).

Take `CO[C@H](C(=O)O)[C@@H]1Cc2cc3cc(OC4CC(OC5CC(O)C(O)C(C)O5)C(O)C(C)O4)c(C)c(O)c3c(O)c2C(=O)[C@H]1OC1CC(OC2CC(OC3CC(C)(O)C(O)C(C)O3)C(O)C(C)O2)C(O)C(C)O1` (stereo not given in full): the growth was 1.21% (active).

Consider `CCc1ccccc1[C@@H]1C[C@]2(C)CCO[C@@H]2OO1`, for which the growth is 109%.

Regarding `Nc1cc2nc3ccccc3nc2cc1N`, the growth was 109%.

`O=C(O)C(Cl)(Cl)C(F)(F)F`: the growth was 97.7%.

As for `N#C[Se]CCN1C(=O)c2ccccc2C1=O`, the growth was 20.8%.

Turning to `C/C(=C\c1ccn(-c2ccc(N)cc2)n1)[C@@H]1C[C@@H]2O[C@]2(C)CCC[C@H](C)[C@H](O)[C@@H](C)C(=O)C(C)(C)[C@@H](O)CC(=O)O1`, the growth is -33.6% (active).

Take `CC1=C(CN)C2=C(C)C3(CC3)[C@@](C)(O)C(=O)C2=C1`: the growth was 97.9%.

For `Fc1ccc(C2=CCNCC2)cc1`, the growth is 102%.

As to `COC(=O)[C@@]1(O)C[C@H]2O[C@]1(C)n1c3ccccc3c3c4c(c5c6ccccc6n2c5c31)C(=O)NC4`, the growth was -90.2% (active).

As to `COc1ccc(S(=O)(=O)N(Cc2ccc3c(c2)C=CC(C)(C)O3)c2ccccc2)cc1OC`, the growth was 87.3%.

For the compound `CC(C)(C)C(=O)OCOP(=O)(NCc1ccccc1)C1CCCN(O)C1=O` (stereo not given), the growth is 39.4%.

For `CC[CH2][Sn]([Cl])([Cl])[CH2]CC`, the growth was 79.8%.

Consider `Cc1cc(C)cc(Nc2nc3c(s2)CC[C@@]2(C)C3=CC[C@@H]3[C@@H]2CC[C@]2(C)C(=O)CC[C@@H]32)c1`, for which the growth was 72.8%.

Take `COC(=O)[C@@H](C)C[C@H](Cc1ccccc1)NC(=O)c1cccc([C@@H](C[C@H](C(C)C)N(C)C(=O)[C@@H](NC(=O)[C@H]2CCCCN2C)C(C)C)OC(C)=O)n1`: the growth was -32.2% (active).

For `CC(C)[C@]12O[C@H]1[C@@H]1O[C@]13[C@]1(O[C@H]1C[C@H]1c4c(C(=O)c5ccccc5)oc(OC(=O)c5ccccc5)c4CC[C@@]13C)[C@@H]2O`, the growth is -87.9% (active).

Consider `CCCCCCCC[n+]1ccc2ccccc2c1`, for which the growth was 46.2%.
